Assay [1] can be described thus: ATG_TAL_CIS: Attagene CIS-FACTORIAL HepG2 Assay for human TAL Basal Promoter (AID 2282966; active = hit-call score of the fitted dose curve at least 0.9, where 1 is the maximum; inactive = score below 0.9;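 also: background control endpoint measuring basal TAL promoter reporter mRNA not a specific factor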). The conditions noted are these: HepG2 Attagene cis-factorial TAL promoter reporter; actives raise or lower the signal. In outline: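 HepG2, transient MRTU transfection, 24 h compound exposure; RNA → oligo(dT) RT → PCR → 6-FAM primer extension → HpaI digest → CE fluorescence. Bidirectional curve fit vs DMSO. Background-control readout.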

Assay [2] in a line: ATG_TGFb_CIS: Attagene CIS-FACTORIAL HepG2 Assay for human Transforming Growth Factor (TGF) (AID 2282967; active = hit-call score of the fitted dose curve at least 0.9, where 1 is the maximum; inactive = score below 0.9). The note with it: HepG2 Attagene CIS TGFb reporter, mRNA transcription; actives raise or lower the signal. In outline:
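Endogenous TGFB1-linked transcription factor activity read as reporter mRNA via RT-PCR and capillary electrophoresis, 24 h after dosing transiently transfected HepG2 cells. Gain or loss of signal fitted relative to DMSO.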

The nature of assay [3]: ATG_VDRE_CIS: Attagene CIS-FACTORIAL HepG2 Assay for human Vitamin D Receptor Element (VDRE) (AID 2282968; active = hit-call score of the fitted dose curve at least 0.9, where 1 is the maximum; inactive = score below 0.9). The note with it: HepG2 VDRE cis-reporter transcription, actives raise or lower the signal. In outline: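 Readout is VDRE-driven reporter mRNA reflecting endogenous factor activity in human HepG2 cells, sampled 24 h post-dose. Quantification used labelled RT-PCR products separated by capillary electrophoresis; bidirectional analysis relative to DMSO.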

The target in assay [4] is Nuclear receptor subfamily 1 group I member 3 (Homo sapiens) (UniProt Q14994). The assay can be described thus: ATG_CAR_TRANS: Attagene TRANS-FACTORIAL HepG2 Assay for human Constitutive Androstane Receptor (CAR) (AID 2282969).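 Also: activators raise reporter mRNA above DMSO so AC50 marks induction.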 The note with it: HepG2 Attagene TRANS-FACTORIAL CAR reporter. The method, boiled down:
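Signal is reporter mRNA induction relative to DMSO, measured 24 h after dosing by RT-PCR with fluorescent primer extension and capillary electrophoresis. Human HepG2 liver cells carried transiently transfected chimeric NR-Gal4/GAL4-UAS reporter constructs.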

For assay [5], the target named is X-box-binding protein 1 (Homo sapiens) (UniProt P17861). The assay is described as follows: ATG_Xbp1_CIS: Attagene CIS-FACTORIAL HepG2 Assay for human X-box Binding Protein 1 (XBP1) (AID 2282972; active = hit-call score of the fitted dose curve at least 0.9, where 1 is the maximum; inactive = score below 0.9). The conditions noted are these: HepG2 XBP1 cis-element reporter, Attagene multiplex; actives raise or lower the signal. The method, boiled down:
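Reporter transcripts were quantified by RT-PCR with fluorescent primer extension and capillary electrophoresis after 24 h chemical exposure. Cells: transiently transfected HepG2 carrying cis-regulated reporter constructs; data fitted bidirectionally relative to DMSO.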

A short description of assay [6]: ATG_M_19_TRANS: Attagene TRANS-FACTORIAL HepG2 Assay for M19 Transcription Factor (Internal Marker) (AID 2282974). The conditions noted are these: HepG2 Attagene TRANS-FACTORIAL M19 internal marker reporter. The method, boiled down:
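HepG2 transiently transfected with GAL4-UAS multiplex reporter constructs, exposed 24 h; reporter RNA quantified by RT-PCR, 6-FAM labeling, HpaI digestion and capillary electrophoresis; internal background marker fitted upward versus DMSO.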

A short description of assay [7]: ATG_GAL4_TRANS: Attagene TRANS-FACTORIAL HepG2 Assay for GAL4 (Internal Marker) (AID 2282976). The conditions noted are these: HepG2 Attagene TRANS GAL4 internal marker reporter. In outline: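 RT-PCR/capillary electrophoresis readout of reporter mRNA. HepG2, transient MRTU transfection (GAL4-UAS reporters), 24 h compound exposure. Background-control endpoint, positive direction vs DMSO baseline.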

Assay [8] has as its target Estrogen-related receptor gamma (Homo sapiens) (UniProt P62508). The assay is described as follows: ATG_ERRg_TRANS: Attagene TRANS-FACTORIAL HepG2 Assay for human Estrogen-Related Receptor gamma (ERRg) (AID 2282977).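 Also: hits increase reporter signal over DMSO so potencies reflect activators.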 The conditions noted are these: HepG2 Attagene TRANS reporter, ERRg transactivation. In outline: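 Exogenous NR-Gal4 chimera activity measured as reporter transcript induction after 24 h in transiently transfected HepG2 cells. RNA reverse-transcribed, PCR-amplified, 6-FAM-labelled and resolved by capillary electrophoresis; increase over DMSO baseline.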

In assay [9] the target is Glucocorticoid receptor (Homo sapiens) (UniProt P04150). The assay can be described thus: ATG_GR_TRANS: Attagene TRANS-FACTORIAL HepG2 Assay for human Glucocorticoid Receptor (GR) (AID 2282978).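 Also: activators score as hits since higher reporter transcript over DMSO is fitted.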 The conditions noted are these: HepG2 Attagene TRANS GR reporter, mRNA transcription. In outline: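 HepG2 cells transiently transfected with GAL4-UAS reporter units and exogenous GR-Gal4 chimera, dosed 24 h. Reporter mRNA by RT-PCR, FAM labeling, HpaI digest and capillary electrophoresis; gain-of-signal fit versus DMSO.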
Glucocorticoid receptor (Homo sapiens), sequence (P04150 whole entry, looked up, the tested form may be a part): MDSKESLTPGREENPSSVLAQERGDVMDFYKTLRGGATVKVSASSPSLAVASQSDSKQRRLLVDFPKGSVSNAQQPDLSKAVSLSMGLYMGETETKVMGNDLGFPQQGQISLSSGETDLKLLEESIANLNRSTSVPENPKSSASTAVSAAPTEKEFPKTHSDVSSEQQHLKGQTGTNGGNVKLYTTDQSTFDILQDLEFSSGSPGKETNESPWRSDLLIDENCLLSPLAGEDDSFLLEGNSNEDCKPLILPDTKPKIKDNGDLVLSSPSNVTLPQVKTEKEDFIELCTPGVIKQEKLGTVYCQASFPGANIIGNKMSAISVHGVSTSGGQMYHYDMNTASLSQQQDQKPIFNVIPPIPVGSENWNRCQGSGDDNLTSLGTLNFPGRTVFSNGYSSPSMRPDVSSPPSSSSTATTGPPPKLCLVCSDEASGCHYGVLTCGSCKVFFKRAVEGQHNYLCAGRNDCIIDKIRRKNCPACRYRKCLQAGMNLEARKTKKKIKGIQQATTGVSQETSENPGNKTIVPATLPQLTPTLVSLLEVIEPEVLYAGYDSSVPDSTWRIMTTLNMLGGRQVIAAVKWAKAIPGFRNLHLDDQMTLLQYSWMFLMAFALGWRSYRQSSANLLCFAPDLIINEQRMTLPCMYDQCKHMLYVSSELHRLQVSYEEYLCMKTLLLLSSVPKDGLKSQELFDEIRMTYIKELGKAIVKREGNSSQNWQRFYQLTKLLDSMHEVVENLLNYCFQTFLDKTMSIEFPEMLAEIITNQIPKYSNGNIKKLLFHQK

For assay [10], the target named is Oxysterols receptor LXR-alpha (Homo sapiens) (UniProt Q13133). The assay can be described thus: ATG_LXRa_TRANS: Attagene TRANS-FACTORIAL HepG2 Assay for human Liver X Receptor alpha (LXRa) (AID 2282980). The note with it: HepG2 Attagene TRANS reporter, LXRa transactivation. The method, boiled down: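 Read-out: reporter transcript levels by RT-PCR plus capillary electrophoresis, fluorescence intensity. Transiently transfected HepG2, exogenous NR-GAL4 chimera, GAL4-UAS reporters; 24 h compound exposure. Activity = increase over DMSO negative control.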

Assay [11] concerns the target Hepatocyte nuclear factor 4-alpha (Homo sapiens) (UniProt P41235). The assay can be described thus: ATG_HNF4a_TRANS: Attagene TRANS-FACTORIAL HepG2 Assay for human Hepatocyte Nuclear Factor 4 alpha (HNF4a) (AID 2282982). The note with it: HepG2 HNF4a transactivation reporter, mRNA readout. In outline:
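Activity of an exogenous HNF4a–Gal4 fusion scored as induced GAL4-UAS reporter transcripts after 24 h chemical exposure of transfected human HepG2 cells. Read-out via RT-PCR with 6-FAM labelling and capillary electrophoresis; rise over DMSO baseline.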

The target of assay [12] is Nuclear receptor subfamily 4 group A member 2 (Homo sapiens) (UniProt P43354). The assay can be described thus: ATG_NURR1_TRANS: Attagene TRANS-FACTORIAL HepG2 Assay for human Nuclear Receptor Related Protein 1 (NURR1) (AID 2282985). The note with it: HepG2 Attagene TRANS reporter, mRNA readout. In outline:
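Reporter transcript induction, measured by RT-PCR with fluorescent labelling, HpaI digestion and capillary electrophoresis, after 24 hr dosing of human HepG2 cells transiently expressing an exogenous NR-Gal4 fusion with GAL4-UAS-driven reporters; DMSO as baseline.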

Assay [13] concerns the target Nuclear respiratory factor 1 (Homo sapiens) (UniProt Q16656). The assay can be described thus: ATG_NRF1_CIS: Attagene CIS-FACTORIAL HepG2 Assay for human Nuclear Respiratory Factor 1 (NRF1) Orphan Gene (AID 2282987; active = hit-call score of the fitted dose curve at least 0.9, where 1 is the maximum; inactive = score below 0.9). The conditions noted are these: HepG2 NRF1 cis-element reporter, Attagene multiplex; actives raise or lower the signal. The method, boiled down: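 HepG2 cells transiently transfected with multiple cis-regulated reporter units, exposed 24 h. Reporter mRNAs measured by RT-PCR, fluorescent labelling, HpaI digestion and capillary electrophoresis; bidirectional fitting against DMSO.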

A short description of assay [14]: ATG_NFI_CIS: Attagene CIS-FACTORIAL HepG2 Assay for human Nuclear Factor I (NFI) (AID 2282989; active = hit-call score of the fitted dose curve at least 0.9, where 1 is the maximum; inactive = score below 0.9). The note with it: HepG2 cis-regulatory reporter, NFI response element transcription; actives raise or lower the signal. In outline: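 Reporter transcripts were measured by RT-PCR with fluorescent primer extension and capillary electrophoresis 24 h post-treatment. HepG2 cells carried transiently transfected cis-regulated reporter constructs reporting endogenous factor activity; gain or loss fitted against DMSO baseline.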

For assay [15], the target named is Steroid hormone receptor ERR1 (Homo sapiens) (UniProt P11474). The assay is described as follows: ATG_ERRa_TRANS: Attagene TRANS-FACTORIAL HepG2 Assay for human Estrogen-Related Receptor alpha (ERRa) (AID 2282971). The conditions noted are these: HepG2 Attagene TRANS reporter, ERRa transactivation. The method, boiled down:
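Transfected HepG2, 24 h dosing, ERRa-Gal4 chimera driving GAL4-UAS reporter. Readout: reporter mRNA via RT-PCR plus capillary electrophoresis (fluorescence). Positive direction vs DMSO control.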

In assay [16] the target is Bile acid receptor (Homo sapiens) (UniProt Q96RI1). The assay is described as follows: ATG_FXR_TRANS: Attagene TRANS-FACTORIAL HepG2 Assay for Farnesoid X Receptor (FXR) (AID 2282979).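 Also: hits raise reporter mRNA above DMSO so AC50 marks FXR activation.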 The conditions noted are these: HepG2 Attagene TRANS FXR-GAL4 reporter transcription. The method, boiled down: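 Read-out: fluorescent reporter transcripts quantified by capillary electrophoresis after RT-PCR of total RNA. Source cells were HepG2 transiently carrying chimeric NR-GAL4 plus GAL4-UAS reporter units, dosed 24 h. Activity fitted upward relative to DMSO baseline.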
Bile acid receptor (Homo sapiens), sequence (Q96RI1 whole entry, looked up, the tested form may be a part): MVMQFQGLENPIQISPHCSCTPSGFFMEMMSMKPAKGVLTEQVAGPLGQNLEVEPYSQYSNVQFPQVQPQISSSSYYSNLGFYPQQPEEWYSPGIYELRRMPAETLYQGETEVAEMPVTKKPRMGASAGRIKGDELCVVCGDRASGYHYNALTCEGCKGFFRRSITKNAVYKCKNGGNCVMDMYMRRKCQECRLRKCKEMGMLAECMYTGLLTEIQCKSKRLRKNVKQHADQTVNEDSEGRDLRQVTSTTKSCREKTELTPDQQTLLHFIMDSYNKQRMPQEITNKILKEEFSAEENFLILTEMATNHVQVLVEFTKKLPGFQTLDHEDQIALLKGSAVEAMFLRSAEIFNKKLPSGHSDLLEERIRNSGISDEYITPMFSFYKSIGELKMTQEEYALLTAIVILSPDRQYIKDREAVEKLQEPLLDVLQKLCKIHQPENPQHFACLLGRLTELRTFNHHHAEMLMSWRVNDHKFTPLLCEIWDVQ

Assay [17] addresses Oxysterols receptor LXR-beta (Homo sapiens) (UniProt P55055). The assay is described as follows: ATG_LXRb_TRANS: Attagene TRANS-FACTORIAL HepG2 Assay for human Liver X Receptor beta (LXRb) (AID 2282981). The note with it: HepG2 Attagene TRANS GAL4-LXRb reporter, mRNA. The method, boiled down:
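After 24 h chemical treatment of transfected HepG2 cells carrying exogenous NR-Gal4 chimeras, reporter mRNA was quantified by fluorescent RT-PCR and capillary electrophoresis; activity taken as increase over DMSO controls.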

Assay [18] can be described thus: ATG_M_06_TRANS: Attagene TRANS-FACTORIAL HepG2 Assay for M06 Transcription Factor (Internal Marker) (AID 2282983). The conditions noted are these: HepG2 Attagene TRANS M06 internal marker reporter. In outline:
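Read-out: fluorescent reporter cDNA fragments resolved by capillary electrophoresis after RT-PCR and HpaI cut. Source cells were HepG2 carrying transfected multi-reporter GAL4 constructs, dosed 24 h. Increase over DMSO control analysed.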

In assay [19] the target is Transcriptional activator Myb (Homo sapiens) (UniProt P10242). The assay is described as follows: ATG_Myb_CIS: Attagene CIS-FACTORIAL HepG2 Assay for human Myeloblastosis (Myb) Proto-Oncogene Transcription Factor (AID 2282986; active = hit-call score of the fitted dose curve at least 0.9, where 1 is the maximum; inactive = score below 0.9). The note with it: HepG2 Attagene CIS-FACTORIAL Myb reporter transcription; actives raise or lower the signal. The method, boiled down: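 Transiently transfected HepG2 cells carrying a multiplexed cis-promoter reporter set report endogenous Myb activity after 24 h compound exposure. Reporter mRNA is read by RT-PCR with capillary electrophoresis of fluorescent products, fitted bidirectionally against DMSO.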
Transcriptional activator Myb (Homo sapiens), sequence (P10242 whole entry, looked up): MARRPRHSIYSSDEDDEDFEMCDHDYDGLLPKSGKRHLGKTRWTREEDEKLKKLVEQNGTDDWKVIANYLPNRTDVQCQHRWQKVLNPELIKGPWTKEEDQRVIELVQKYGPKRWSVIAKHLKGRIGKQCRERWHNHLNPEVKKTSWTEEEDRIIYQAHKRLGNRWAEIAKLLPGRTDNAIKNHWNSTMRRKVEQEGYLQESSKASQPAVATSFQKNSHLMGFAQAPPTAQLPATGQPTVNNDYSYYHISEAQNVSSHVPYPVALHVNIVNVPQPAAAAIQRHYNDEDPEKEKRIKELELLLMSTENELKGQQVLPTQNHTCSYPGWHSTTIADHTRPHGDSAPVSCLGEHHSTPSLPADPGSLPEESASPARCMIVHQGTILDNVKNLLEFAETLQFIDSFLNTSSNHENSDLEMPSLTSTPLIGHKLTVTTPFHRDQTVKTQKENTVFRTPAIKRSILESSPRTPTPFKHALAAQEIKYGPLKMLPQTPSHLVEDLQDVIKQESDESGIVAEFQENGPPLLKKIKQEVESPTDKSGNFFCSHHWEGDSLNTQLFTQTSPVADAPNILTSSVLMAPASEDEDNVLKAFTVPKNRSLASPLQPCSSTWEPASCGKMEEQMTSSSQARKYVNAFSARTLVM

Assay [20] is described as follows: ATG_M_32_TRANS: Attagene TRANS-FACTORIAL HepG2 Assay for M32 Transcription Factor (Internal Marker) (AID 2282984).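 Also: transcript level of a background control reporter unit measured by RT-PCR and capillary electrophoresis.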 The conditions noted are these: HepG2 Attagene TRANS M32 internal marker reporter. The method, boiled down: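 Internal background reporter in transfected HepG2: after 24 h chemical exposure, RNA reverse-transcribed, reporter cDNA amplified, fluorescently labelled and HpaI-cut, then sized by capillary electrophoresis. Gain of signal fitted against DMSO control.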

Results filed as inconclusive are left out. Active and inactive are the calls of the source. The calls were made as follows, unless noted: active = hit-call score of the fitted dose curve at least 0.9, where 1 is the maximum; inconclusive = response in the unintended direction; inactive = score below 0.9.

Experimental findings from PubChem BioAssay (EPA / NIEHS) are described below.

Nuclear receptor subfamily 4 group A member 2 (Homo sapiens), sequence (P43354 whole entry, looked up, the tested form may be a part): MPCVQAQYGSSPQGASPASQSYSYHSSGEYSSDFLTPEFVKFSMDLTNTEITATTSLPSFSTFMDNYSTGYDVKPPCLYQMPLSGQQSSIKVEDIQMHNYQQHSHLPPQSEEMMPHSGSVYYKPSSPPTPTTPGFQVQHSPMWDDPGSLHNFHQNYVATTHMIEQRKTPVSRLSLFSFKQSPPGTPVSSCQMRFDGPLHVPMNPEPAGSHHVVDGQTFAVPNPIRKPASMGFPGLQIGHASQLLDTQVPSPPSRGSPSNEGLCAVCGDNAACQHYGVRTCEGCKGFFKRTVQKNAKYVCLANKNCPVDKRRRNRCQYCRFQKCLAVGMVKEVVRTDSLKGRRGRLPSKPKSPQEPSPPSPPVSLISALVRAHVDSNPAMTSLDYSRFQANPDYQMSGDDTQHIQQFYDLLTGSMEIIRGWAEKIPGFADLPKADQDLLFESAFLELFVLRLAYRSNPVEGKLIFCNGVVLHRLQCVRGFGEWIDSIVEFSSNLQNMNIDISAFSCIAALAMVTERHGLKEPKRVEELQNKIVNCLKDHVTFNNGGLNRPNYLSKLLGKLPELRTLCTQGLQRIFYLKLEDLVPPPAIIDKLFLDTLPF
Hepatocyte nuclear factor 4-alpha (Homo sapiens), sequence (P41235 whole entry, looked up, the tested form may be a part): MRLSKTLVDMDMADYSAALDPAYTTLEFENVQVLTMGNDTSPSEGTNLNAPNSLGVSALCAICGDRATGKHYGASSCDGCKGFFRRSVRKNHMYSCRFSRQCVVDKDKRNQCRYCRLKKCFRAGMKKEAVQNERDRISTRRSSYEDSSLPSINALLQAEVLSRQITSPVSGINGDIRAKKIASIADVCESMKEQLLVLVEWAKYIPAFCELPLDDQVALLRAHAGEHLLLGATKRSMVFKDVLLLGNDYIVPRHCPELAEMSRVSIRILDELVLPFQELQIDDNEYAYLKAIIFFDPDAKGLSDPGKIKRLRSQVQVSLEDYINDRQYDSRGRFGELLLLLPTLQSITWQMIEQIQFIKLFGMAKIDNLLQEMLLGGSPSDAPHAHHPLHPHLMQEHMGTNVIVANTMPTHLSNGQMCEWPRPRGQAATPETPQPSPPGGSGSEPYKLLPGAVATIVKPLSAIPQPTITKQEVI
Nuclear receptor subfamily 1 group I member 3 (Homo sapiens), sequence (Q14994 whole entry, looked up, the tested form may be a part): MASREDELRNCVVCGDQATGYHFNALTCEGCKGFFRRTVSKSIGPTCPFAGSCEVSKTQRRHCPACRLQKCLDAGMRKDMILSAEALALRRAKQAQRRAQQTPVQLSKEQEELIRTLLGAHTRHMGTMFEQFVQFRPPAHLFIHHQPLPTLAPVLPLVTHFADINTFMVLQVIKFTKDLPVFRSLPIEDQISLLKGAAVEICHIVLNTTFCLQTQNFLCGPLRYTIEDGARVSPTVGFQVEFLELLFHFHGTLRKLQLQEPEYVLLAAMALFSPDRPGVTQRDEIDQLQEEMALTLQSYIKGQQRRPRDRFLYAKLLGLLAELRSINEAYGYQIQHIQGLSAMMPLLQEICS
Estrogen-related receptor gamma (Homo sapiens), sequence (P62508 whole entry, looked up, the tested form may be a part): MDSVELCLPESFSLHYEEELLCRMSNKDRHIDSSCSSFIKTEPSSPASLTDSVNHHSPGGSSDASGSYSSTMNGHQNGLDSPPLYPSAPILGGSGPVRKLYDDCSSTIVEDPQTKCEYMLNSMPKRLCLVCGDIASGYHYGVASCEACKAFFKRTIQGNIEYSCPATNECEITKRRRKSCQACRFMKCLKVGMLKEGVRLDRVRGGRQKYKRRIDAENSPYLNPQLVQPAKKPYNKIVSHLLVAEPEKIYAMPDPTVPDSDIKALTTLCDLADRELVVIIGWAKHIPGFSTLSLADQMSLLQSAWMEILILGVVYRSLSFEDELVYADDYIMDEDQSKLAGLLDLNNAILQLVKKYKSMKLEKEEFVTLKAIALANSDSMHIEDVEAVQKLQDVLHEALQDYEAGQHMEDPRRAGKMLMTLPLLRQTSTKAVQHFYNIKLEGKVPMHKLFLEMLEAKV
Nuclear respiratory factor 1 (Homo sapiens), sequence (Q16656 whole entry, looked up): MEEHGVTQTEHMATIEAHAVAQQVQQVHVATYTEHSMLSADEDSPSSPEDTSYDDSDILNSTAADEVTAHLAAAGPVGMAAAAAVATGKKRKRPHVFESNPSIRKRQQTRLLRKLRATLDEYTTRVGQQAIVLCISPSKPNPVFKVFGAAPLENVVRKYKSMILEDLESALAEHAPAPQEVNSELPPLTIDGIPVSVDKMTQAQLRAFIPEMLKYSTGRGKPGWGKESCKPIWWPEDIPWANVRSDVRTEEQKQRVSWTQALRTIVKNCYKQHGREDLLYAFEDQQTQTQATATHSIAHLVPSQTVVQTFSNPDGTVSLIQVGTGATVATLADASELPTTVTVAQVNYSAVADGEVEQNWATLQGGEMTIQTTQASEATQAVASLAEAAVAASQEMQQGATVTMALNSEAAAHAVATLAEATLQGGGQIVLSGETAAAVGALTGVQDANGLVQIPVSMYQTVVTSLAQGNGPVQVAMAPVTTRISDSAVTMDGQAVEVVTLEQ
Steroid hormone receptor ERR1 (Homo sapiens), sequence (P11474 whole entry, looked up, the tested form may be a part): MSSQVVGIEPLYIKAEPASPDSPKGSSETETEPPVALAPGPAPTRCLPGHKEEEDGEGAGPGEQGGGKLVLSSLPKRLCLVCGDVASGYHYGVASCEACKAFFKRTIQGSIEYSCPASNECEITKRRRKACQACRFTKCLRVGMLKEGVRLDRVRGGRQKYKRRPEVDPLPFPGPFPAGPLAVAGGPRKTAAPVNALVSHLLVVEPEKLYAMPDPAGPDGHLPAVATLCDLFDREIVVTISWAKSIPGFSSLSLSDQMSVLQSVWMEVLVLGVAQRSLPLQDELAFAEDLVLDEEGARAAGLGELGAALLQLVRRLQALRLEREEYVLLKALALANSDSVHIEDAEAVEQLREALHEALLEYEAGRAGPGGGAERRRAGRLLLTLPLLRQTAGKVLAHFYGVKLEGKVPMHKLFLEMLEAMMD
X-box-binding protein 1 (Homo sapiens), sequence (P17861 whole entry, looked up): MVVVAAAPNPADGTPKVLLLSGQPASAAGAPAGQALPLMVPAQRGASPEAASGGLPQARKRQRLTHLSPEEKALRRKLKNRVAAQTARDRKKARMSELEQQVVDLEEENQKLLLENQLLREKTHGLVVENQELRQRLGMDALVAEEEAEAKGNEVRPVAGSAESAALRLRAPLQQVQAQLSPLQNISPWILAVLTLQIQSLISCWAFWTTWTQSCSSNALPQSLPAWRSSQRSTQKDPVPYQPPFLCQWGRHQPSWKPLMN

On to `Cc1c(C2(c3cc(Br)c(O)c(Br)c3C)OS(=O)(=O)c3ccccc32)cc(Br)c(O)c1Br`, for which the compound was called inactive in assay [1], in assay [2], in [4], in assay [5], in [6] and in assay [7]. In addition, the compound was called inactive in assay [8], in assay [9], in [10], in assay [11], in assay [12] and in assay [13]. For the same compound, in assay [14], the call was inactive. Further, in [3], the AC50 was 22.7 µM (active).
On to `COc1ccc(COC(C)=O)cc1`, for which the call in assay [1], in [2], in assay [3], in [4], in [15] and in assay [5] was inactive. The outcome in assay [6], in assay [8], in assay [16], in [17], in assay [11] and in assay [18] was inactive. The compound was classed as inactive in [12], in assay [19], in assay [13] and in assay [14].
As to `NCC1CCCC(CN)C1` (centres undefined), the compound was classed as inactive in assay [1], in [2], in assay [3], in [4], in assay [15] and in assay [7]. Moreover, the result in assay [9], in assay [16], in [17], in assay [11], in [18] and in [20] was inactive. Moreover, the compound was classed as inactive in [12], in [19] and in [13].
With `C[Si]1(C)O[Si](C)(C)O[Si](C)(C)O1`, the compound was classed as inactive in assay [1], in assay [2], in assay [3], in assay [4], in assay [15] and in [5]. The result in assay [6], in assay [7], in assay [8], in assay [16], in [12] and in [19] was inactive. In addition, the outcome in [13] and in assay [14] was inactive.

The term AC50 denotes the concentration at which the activity in the assay is half-maximal.
